Source: PubChem BioAssay (several laboratories)
Most compounds without a hit are left out; they make up all but 0.51% or so of the library.
E coli growth-1 – inhibitors of Escherichia coli growth; AID 1053175; OD600, 23 h; active compounds read low; OD600 absorbance (concentration not given with the values); 330,000 compounds, 0.21% hits;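 active = OD600 absorbance below the run mean of sample wells minus 3.6 SD, in any replicate, cut at about 0.56 in these data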
AddAB inh – less growth of phage-infected E. coli with AddAB | E. coli expressing H. pylori AddAB, absorbance growth | inhibition, % at 11.9 µM | 330,000 compounds, 0.29% hits | AID 435030; in the data active = inhibition above about 12%
Tat export inh – blocks Tat-dependent protein export in E. coli | inhibition, % at 10 µM | AID 488895 | 340,000 compounds, 0.036% hits | E. coli MC4100 TorA-mCherry Tat export, fluorescence;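 active = mean replicate inhibition at least 50% and at least half of replicates individually reaching 50%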;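 note: exported cargo escapes ClpAP degradation while cytoplasmic cargo is degraded and loses fluorescence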
phage Ecoli inh – E. coli growth loss with phage present; inhibition, % at 11.9 µM; AID 651602; 360,000 compounds, 0.26% hits; growth absorbance; in the data active = inhibition above about 11%
E coli growth-2 – counter-screen for AddAB inhibitors: E. coli growth inhibition; 330,000 compounds, 0.27% hits; E. coli V3065 growth, OD600 absorbance, 18 h; AID 449728; inhibition, % at 11.9 µM;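 active = inhibition above the campaign's mean inhibition across all tested compounds plus 3 SD, cut at about 9.9% in these data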;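 note: uninfected addAB+ strain grown without phage in ampicillin broth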
RecBCD conf – confirmation: growth loss of phage-infected RecBCD+ E. coli (RecBCD inhibitor screen); E. coli V66 + T4 2- phage, growth OD; inhibition, % at 11.9 µM; shares compounds with phage Ecoli inh; 890 compounds, 45% hits; AID 651982;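 active = mean inhibition over triplicates exceeding the hit threshold derived in the original primary screen, cut at about 11% in these data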
Ecoli viability – inhibits E. coli viability, flagging RecBCD hits as nonselective; shares compounds with phage Ecoli inh; absorbance (OD) growth; inhibition, % at 11.9 µM; 890 compounds, 29% hits; AID 651983; in the data active = inhibition above about 20%;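 note: E. coli strain V66 grown with compound alone and no phage infection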
AddAB phage OD – growth loss of phage-infected AddAB E. coli, RecBCD counter-screen; E. coli expressing H. pylori AddAB + T4 phage, OD growth; gene 2 mutant T4, recBCD-deleted host; 890 compounds, 45% hits; shares compounds with phage Ecoli inh; inhibition, % at 11.9 µM;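 active = mean inhibition above the solvent-only control wells' mean plus 3 SD, cut at about 22% in these data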;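 note: higher means less bacterial growth from phage killing when AddAB is blocked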
A number is an active result.

COC(=O)c1ccc2c(c1O)C(=O)c1ccccc1C2=O was read as E coli growth-1 inactive, AddAB inh inactive, Tat export inh inactive, phage Ecoli inh inactive and E coli growth-2 inactive.
Screening Cc1cnc(CNC(=O)c2ccc3oc(C(C)C)nc3c2)[nH]1 returned E coli growth-1 inactive, AddAB inh inactive, Tat export inh inactive, phage Ecoli inh inactive and E coli growth-2 inactive.
O=C(NNC(=O)c1cc2ccccc2cc1O)Nc1ccc(F)cc1F was read as E coli growth-1 inactive, AddAB inh inactive, Tat export inh inactive, phage Ecoli inh 11, E coli growth-2 inactive, RecBCD conf inactive, Ecoli viability inactive and AddAB phage OD inactive.
For CCCN(CCC)Cc1c(C(=O)NN=Cc2ccncc2)nnn1-c1nonc1N the results were E coli growth-1 inactive.
For S=C(NCc1ccccc1)NCc1ccc(CNC(=S)NCc2ccccc2)cc1 the results were E coli growth-1 inactive, AddAB inh inactive, Tat export inh inactive, phage Ecoli inh inactive and E coli growth-2 inactive.
Screening Cc1cnc(C=NNC(N)=S)c2cccc(N)c12 returned Tat export inh inactive and phage Ecoli inh inactive.
For COc1ccc(S(=O)(=O)N2CCOC2CNC(=O)C(=O)NCCc2ccccc2)cc1OC (stereo not given) the results were E coli growth-1 inactive, AddAB inh inactive, Tat export inh inactive, phage Ecoli inh inactive and E coli growth-2 inactive.
Cc1ccc(NC(=S)Nc2ccc(OC(F)F)c(Cl)c2)cc1F was read as E coli growth-1 inactive, AddAB inh inactive, Tat export inh inactive, phage Ecoli inh 11, E coli growth-2 inactive, RecBCD conf inactive, Ecoli viability inactive and AddAB phage OD inactive.
`O=c1c(O)cccc2cc(O)c(O)c(O)c12` gave E coli growth-1 inactive, AddAB inh inactive, Tat export inh 53, phage Ecoli inh 14, E coli growth-2 11, RecBCD conf inactive, Ecoli viability inactive and AddAB phage OD inactive.
`Cc1nn(-c2ccccc2)c(N2CCCC2)c1/C=N/NC(=O)c1ccccc1O` gave AddAB inh inactive, Tat export inh inactive, phage Ecoli inh inactive and E coli growth-2 inactive.
CC(=O)Nc1ccc(C)cc1 was read as E coli growth-1 inactive, AddAB inh inactive, Tat export inh inactive, phage Ecoli inh inactive and E coli growth-2 inactive.
Screening O=[N+]([O-])c1ccc(/C=[N+](\[O-])[C@@H]2CCCC[C@@H]2/[N+]([O-])=C/c2ccc([N+](=O)[O-])o2)o1 returned E coli growth-1 inactive, AddAB inh inactive, Tat export inh inactive, phage Ecoli inh inactive and E coli growth-2 inactive.
For CN(C)c1ccc(C=Nn2c(-c3cccnc3)n[nH]c2=S)cc1 the results were E coli growth-1 inactive.
O=C1c2ccccc2NC(c2ccc(-c3cccc(F)c3)o2)N1O (stereo not given) was read as E coli growth-1 inactive, AddAB inh inactive, Tat export inh inactive, phage Ecoli inh 12, E coli growth-2 inactive, RecBCD conf inactive, Ecoli viability inactive and AddAB phage OD inactive.
For O=C1C(F)=CC(COC(c2ccccc2)(c2ccccc2)c2ccccc2)OC1n1cc(F)c(=O)[nH]c1=O (stereo not given) the results were Tat export inh inactive, phage Ecoli inh 12, RecBCD conf inactive, Ecoli viability inactive and AddAB phage OD 26.
Screening Nc1nc(N)c2cc(CNc3ccc(Cl)c(Cl)c3)ccc2n1 returned phage Ecoli inh 58, RecBCD conf 41, Ecoli viability 36 and AddAB phage OD 73.
Nc1nc(N)c2c(ccc3c2ccn3Cc2cccc([N+](=O)[O-])c2)n1 was read as phage Ecoli inh 100, RecBCD conf 103, Ecoli viability 103 and AddAB phage OD 103.
Screening O=C(O)c1ccc(S(=O)(=O)/N=C2\C=C(Nc3ccccc3F)C(=O)c3ccccc32)cc1 returned E coli growth-1 inactive, AddAB inh inactive, Tat export inh inactive, phage Ecoli inh 13, E coli growth-2 inactive, RecBCD conf inactive, Ecoli viability inactive and AddAB phage OD inactive.
O=C(O)c1c[nH]c2c([N+](=O)[O-])cccc2c1=O was read as E coli growth-1 inactive, Tat export inh inactive, phage Ecoli inh 11, RecBCD conf inactive, Ecoli viability inactive and AddAB phage OD inactive.
`Cc1ccc(/C=C2/Sc3ccccc3N(CC(=O)NCC3CCCO3)C2=O)cc1` (stereo not given) gave E coli growth-1 inactive, AddAB inh inactive, Tat export inh inactive and E coli growth-2 inactive.
